# Measured values: PubChem BioAssay (EPA / NIEHS)
# Results filed as inconclusive are left out. Calls of active or inactive are those of the source. Rule for the calls: active = hit-call score of the fitted dose curve at least 0.9, where 1 is the maximum; inconclusive = response in the unintended direction; inactive = score below 0.9.
# Assays:
# [1] = target: human Opioid Receptor Delta 1 (Opiate D1), OPRD1 (gene 4985) (UniProt P41143); assay: NVS_GPCR_hOpiate_D1: NovaScreen (NVS) G Protein-Coupled Receptor Assay for human Opioid Receptor Delta 1 (Opiate D1) (AID 2283280)
# Sequence of human Opioid Receptor Delta 1 (Opiate D1), OPRD1 (gene 4985) (P41143 whole entry, looked up): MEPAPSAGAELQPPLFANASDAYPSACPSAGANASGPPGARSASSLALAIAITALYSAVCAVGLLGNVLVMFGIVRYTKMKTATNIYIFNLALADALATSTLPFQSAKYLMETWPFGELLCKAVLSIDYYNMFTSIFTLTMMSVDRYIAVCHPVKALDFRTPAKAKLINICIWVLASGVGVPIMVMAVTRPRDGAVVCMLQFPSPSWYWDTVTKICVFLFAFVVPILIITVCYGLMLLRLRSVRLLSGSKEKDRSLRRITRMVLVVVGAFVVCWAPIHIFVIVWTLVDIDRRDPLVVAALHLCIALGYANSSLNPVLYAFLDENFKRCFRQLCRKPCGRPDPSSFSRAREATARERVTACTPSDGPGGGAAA
# How it was run: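 Radioligand displacement on membranes from CHO cells expressing the receptor, read by filter scintillation counting 1 h after dosing. Duplicate single-point screen at 25 uM, then concentration series for actives; loss of signal versus DMSO.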
# [2] = target: human Orphanin, Opioid Related Nociceptin Receptor 1 (ORL1), OPRL1 (gene 4987) (UniProt P41146); assay: NVS_GPCR_hORL1: NovaScreen (NVS) G Protein-Coupled Receptor Assay for human Orphanin, Opioid Related Nociceptin Receptor 1 (ORL1) (AID 2283283)
# Sequence of human Orphanin, Opioid Related Nociceptin Receptor 1 (ORL1), OPRL1 (gene 4987) (P41146 whole entry, looked up): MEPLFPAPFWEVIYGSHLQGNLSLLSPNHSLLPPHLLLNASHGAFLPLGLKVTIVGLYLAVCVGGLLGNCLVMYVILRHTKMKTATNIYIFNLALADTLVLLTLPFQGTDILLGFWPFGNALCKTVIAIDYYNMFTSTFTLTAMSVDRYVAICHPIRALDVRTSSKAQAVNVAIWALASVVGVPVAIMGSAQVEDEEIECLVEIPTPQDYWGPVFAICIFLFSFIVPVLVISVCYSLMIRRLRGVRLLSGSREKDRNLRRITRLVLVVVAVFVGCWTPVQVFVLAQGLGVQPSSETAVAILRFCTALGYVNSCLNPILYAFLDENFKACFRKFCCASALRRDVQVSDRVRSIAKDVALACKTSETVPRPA
# How it was run: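 Filter-based radioligand displacement with receptor extracted from HEK293 cells, read 1 hour after dosing by scintillation counting. Duplicate single-point screen at 25 uM; qualifying chemicals then run in concentration-response to 50 uM, analysed relative to DMSO.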
# [3] = target: rat Serotonin, 5-Hydroxytryptamine Receptor 1 (5HT1), Non-Selective Binding, Htr1a (gene 24473) (UniProt P19327); assay: NVS_GPCR_r5HT1_NonSelective: NovaScreen (NVS) G Protein-Coupled Receptor Assay for rat Serotonin, 5-Hydroxytryptamine Receptor 1 (5HT1), Non-Selective Binding (AID 2283286)
# Sequence of rat Serotonin, 5-Hydroxytryptamine Receptor 1 (5HT1), Non-Selective Binding, Htr1a (gene 24473) (P19327 whole entry, looked up): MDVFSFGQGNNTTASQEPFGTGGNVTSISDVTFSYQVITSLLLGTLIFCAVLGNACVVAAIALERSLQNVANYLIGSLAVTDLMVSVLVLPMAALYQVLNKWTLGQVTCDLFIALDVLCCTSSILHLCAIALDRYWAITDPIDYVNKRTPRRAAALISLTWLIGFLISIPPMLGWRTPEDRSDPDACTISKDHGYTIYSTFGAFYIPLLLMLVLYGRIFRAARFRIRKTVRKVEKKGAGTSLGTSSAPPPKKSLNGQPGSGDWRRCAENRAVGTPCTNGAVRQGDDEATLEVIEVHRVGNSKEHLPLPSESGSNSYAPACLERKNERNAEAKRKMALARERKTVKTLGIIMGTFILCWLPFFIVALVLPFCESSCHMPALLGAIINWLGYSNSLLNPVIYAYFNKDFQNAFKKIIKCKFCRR
# How it was run: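 Rat cortical membranes, radioligand displacement, 1 h incubation, read by filter scintillation. Primary screen in duplicate at 25 uM. Hits (e.g. ≥30% inhibition) went to concentration-response up to 50 uM, fitted as loss of binding versus DMSO.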
# [4] = target: rat Adrenergic, Alpha 1, Non-selective Receptor (Adra1), Adra1a (gene 29412) (UniProt P43140); assay: NVS_GPCR_rAdra1_NonSelective: NovaScreen (NVS) G Protein-Coupled Receptor Assay for rat Adrenergic, Alpha 1, Non-selective Receptor (Adra1) (AID 2283289)
# Sequence of rat Adrenergic, Alpha 1, Non-selective Receptor (Adra1), Adra1a (gene 29412) (P43140 whole entry, looked up): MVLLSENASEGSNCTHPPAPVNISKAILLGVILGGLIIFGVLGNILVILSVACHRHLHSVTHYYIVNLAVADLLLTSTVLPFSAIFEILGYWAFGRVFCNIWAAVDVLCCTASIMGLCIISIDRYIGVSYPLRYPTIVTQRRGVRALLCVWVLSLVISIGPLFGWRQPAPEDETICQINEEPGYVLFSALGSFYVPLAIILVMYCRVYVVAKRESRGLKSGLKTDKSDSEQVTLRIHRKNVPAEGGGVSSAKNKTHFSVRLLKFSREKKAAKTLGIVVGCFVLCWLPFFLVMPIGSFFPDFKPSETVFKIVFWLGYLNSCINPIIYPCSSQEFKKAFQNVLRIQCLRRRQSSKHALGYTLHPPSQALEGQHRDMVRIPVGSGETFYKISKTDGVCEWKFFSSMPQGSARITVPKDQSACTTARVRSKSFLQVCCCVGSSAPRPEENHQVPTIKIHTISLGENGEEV
# How it was run: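 Rat forebrain membranes; radioligand displacement read by filter-based scintillation counting 1 h after dosing. Primary screen in duplicate at 25 uM; hits (e.g. ≥30% inhibition) rerun as concentration–response to 50 uM max. Fitted versus DMSO.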
# [5] = target: human Vasopressin 1A Receptor (V1A), AVPR1A (gene 552) (UniProt P37288); assay: NVS_GPCR_hV1A: NovaScreen (NVS) G Protein-Coupled Receptor Assay for human Vasopressin 1A Receptor (V1A) (AID 2283284)
# Sequence of human Vasopressin 1A Receptor (V1A), AVPR1A (gene 552) (P37288 whole entry, looked up): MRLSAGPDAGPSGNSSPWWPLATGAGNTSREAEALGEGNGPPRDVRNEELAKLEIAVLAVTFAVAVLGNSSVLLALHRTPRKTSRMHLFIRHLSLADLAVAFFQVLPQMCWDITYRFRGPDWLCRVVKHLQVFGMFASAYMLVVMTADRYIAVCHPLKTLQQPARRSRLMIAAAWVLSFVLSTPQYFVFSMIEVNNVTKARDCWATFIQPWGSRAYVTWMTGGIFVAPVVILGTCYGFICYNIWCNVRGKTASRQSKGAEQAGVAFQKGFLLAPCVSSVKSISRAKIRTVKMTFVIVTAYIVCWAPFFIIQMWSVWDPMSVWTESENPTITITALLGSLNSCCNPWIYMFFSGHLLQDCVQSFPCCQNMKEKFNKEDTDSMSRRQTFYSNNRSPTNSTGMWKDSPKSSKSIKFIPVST
# How it was run: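 Cell-free radioligand displacement on human platelet preparations, 1.5 h incubation, filter-based scintillation counting. Chemicals first tested in duplicate at 25 uM; actives then run in concentration-response up to 50 uM, loss of signal fitted against DMSO.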
# [6] = target: mouse Cholecystokinin, CCK1 Receptor (CCKA), Cckar (gene 12425) (UniProt O08786); assay: NVS_GPCR_mCCKAPeripheral: NovaScreen (NVS) G Protein-Coupled Receptor Assay for mouse Cholecystokinin, CCK1 Receptor (CCKA) (AID 2283285)
# Sequence of mouse Cholecystokinin, CCK1 Receptor (CCKA), Cckar (gene 12425) (O08786 whole entry, looked up): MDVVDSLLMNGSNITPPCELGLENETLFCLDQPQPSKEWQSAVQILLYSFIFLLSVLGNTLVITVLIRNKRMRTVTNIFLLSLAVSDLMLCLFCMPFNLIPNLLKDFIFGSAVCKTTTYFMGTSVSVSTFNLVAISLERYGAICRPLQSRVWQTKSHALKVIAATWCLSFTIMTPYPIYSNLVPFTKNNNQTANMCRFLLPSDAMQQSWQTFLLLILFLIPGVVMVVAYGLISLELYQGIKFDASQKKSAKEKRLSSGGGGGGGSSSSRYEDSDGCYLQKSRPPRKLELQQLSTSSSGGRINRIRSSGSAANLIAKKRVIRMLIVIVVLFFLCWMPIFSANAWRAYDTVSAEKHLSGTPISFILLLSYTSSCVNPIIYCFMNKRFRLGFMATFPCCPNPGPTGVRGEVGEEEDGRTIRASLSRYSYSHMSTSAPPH
# How it was run: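 Radioligand competitive displacement on mouse pancreatic membranes, 2 h incubation; filter-based scintillation counting, loss of signal versus DMSO. Single-concentration screen at 25 uM in duplicate, actives retested in concentration-response up to 50 uM.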
# [7] = tested on: rabbit Platelet Activating Factor Receptor (PAF), gene 100354046; assay: NVS_GPCR_rabPAF: NovaScreen (NVS) G Protein-Coupled Receptor Assay for rabbit Platelet Activating Factor Receptor (PAF) (AID 2283287)
# How it was run: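 Rabbit platelet membrane preparation; radioligand displacement read by filter-based scintillation counting 1 h after dosing, loss of signal versus DMSO. Primary screen in duplicate at 25 uM, actives followed up in concentration series.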
# [8] = tested on: 5-hydroxytryptamine receptor 2C (pig); assay: NVS_GPCR_p5HT2C: NovaScreen (NVS) G Protein-Coupled Receptor Assay for pig Serotonin, 5-Hydroxytryptamine Receptor 2C (5HT2C) (AID 2283288)
# How it was run: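 Pig choroid plexus membranes; radioligand competitive binding, filter-based scintillation counting, read 1 h after dosing. Primary screen in duplicate at 25 uM; actives then run as concentration series; loss of signal versus DMSO baseline.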
# [9] = target: human Thromboxane A2 Receptor (TXA2), TBXA2R (gene 6915) (UniProt P21731); assay: NVS_GPCR_hTXA2: NovaScreen (NVS) G Protein-Coupled Receptor Assay for human Thromboxane A2 Receptor (TXA2) (AID 2283282);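 note: actives reduce bound radioligand signal relative to DMSO baseline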
# Sequence of human Thromboxane A2 Receptor (TXA2), TBXA2R (gene 6915) (P21731 whole entry, looked up): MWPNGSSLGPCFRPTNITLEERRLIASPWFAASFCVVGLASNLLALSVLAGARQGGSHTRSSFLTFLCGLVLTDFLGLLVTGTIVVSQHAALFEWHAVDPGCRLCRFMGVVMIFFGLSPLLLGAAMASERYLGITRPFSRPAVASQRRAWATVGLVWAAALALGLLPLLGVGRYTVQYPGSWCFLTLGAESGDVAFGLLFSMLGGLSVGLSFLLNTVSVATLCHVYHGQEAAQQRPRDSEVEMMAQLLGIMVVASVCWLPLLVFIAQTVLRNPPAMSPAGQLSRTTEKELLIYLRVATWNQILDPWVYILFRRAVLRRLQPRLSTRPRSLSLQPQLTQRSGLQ
# Description: NVS_GPCR_hTXA2 is a biochemical, single-readout assay that uses extracted gene-proteins from Human platelets in a cell-free assay. Measurements were taken 1 hour after chemical dosing in a 96-well plate.NVS_GPCR_hTXA2 is one of one assay component(s) measured or calculated from the NVS_GPCR_hTXA2 assay. It is designed to make measurements of radioligand binding, a form of binding reporter, as detected with scintillation counting signals by Filter-based radiodetection technology.Data from the assay component NVS_GPCR_hTXA2 was analyzed into 1 assay endpoint. This assay endpoint, NVS_GPCR_hTXA2, was analyzed in the positive analysis fitting direction relative to DMSO as the negative control and baseline of activity. Using a type of binding reporter, loss-of-signal activity can be used to understand changes in the binding as they relate to the gene TBXA2R. Furthermore, this assay endpoint can be referred to as a primary readout, because the performed assay has only produced 1 assay endpoint. To generalize the intended target to other relatable targets, this assay endpoint is annotated to the gpcr intended target family, where the subfamily is rhodopsin-like receptor.
# Binding assays used specific radioligands (tritiated, iodinated) with non-radioactive competitive displacement ligands in agonist or antagonist protocols (as indicated) and various reference compounds and inhibitors to titrate specific binding to receptors and transporters. Most enzyme assays (CYPs, kinases, phosphatases, proteases, HDACs) used recombinant protein and specific substrates (fluorescence mostly, some colorimetric and radioactive) and inhibitors, followed by a biochemical separation of substrate and product. All assays for the biochemical HTS were initially run in duplicate at a single concentration (10 uM for CYP450 assays and 25 uM for all others). […] Each assay was run with positive and negative controls, and concurrent controls on every plate. The follow-up (secondary) screen tested active chemical-pairs in concentration series, as well as a few additional assays not tested in the primary screen, some selected negative inactives, and several cases re-run in the concentration series for confirmatory purposes.
# [10] = target: human Purinergic Receptor P2Y, P2RY1 (gene 5028) (UniProt P47900); assay: NVS_GPCR_hPY2: NovaScreen (NVS) G Protein-Coupled Receptor Assay for human Purinergic Receptor P2Y (AID 2283281)
# Sequence of human Purinergic Receptor P2Y, P2RY1 (gene 5028) (P47900 whole entry, looked up): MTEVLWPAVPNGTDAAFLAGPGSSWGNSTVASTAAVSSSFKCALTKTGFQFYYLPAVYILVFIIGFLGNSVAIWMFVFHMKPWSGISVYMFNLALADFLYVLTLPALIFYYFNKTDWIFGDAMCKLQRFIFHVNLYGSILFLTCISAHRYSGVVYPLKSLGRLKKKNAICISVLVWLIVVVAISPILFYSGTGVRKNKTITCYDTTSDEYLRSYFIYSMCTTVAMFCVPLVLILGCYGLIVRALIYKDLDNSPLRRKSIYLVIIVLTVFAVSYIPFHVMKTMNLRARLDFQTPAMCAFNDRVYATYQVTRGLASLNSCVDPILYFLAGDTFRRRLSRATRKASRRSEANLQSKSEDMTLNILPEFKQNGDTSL
# How it was run: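 Cell-free radioligand binding using U937-derived protein, 1 h after dosing, filter-based scintillation counting. Screened in duplicate at 25 uM; actives rerun as concentration-response up to 50 uM; loss of signal versus DMSO.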
smiles,measurement,setting,value
O=C(N[C@H](c1ccccc1)[C@@H]1CN2CCC1CC2)c1c(Cl)ccc(C(F)(F)F)c1Cl,outcome,[1],inactive
same,AC50,[2],3.38 µM (active)
same,outcome,[3],inactive
same,AC50,[4],23.6 µM (active)
O=[N+]([O-])C(Br)(CO)CO,AC50,[2],5.41 µM (active)
same,outcome,[5],inactive
same,AC50,[3],32.8 µM (active)
Nc1ccc(N=Nc2ccccc2)cc1,outcome,[1],inactive
N#CC(Br)(Br)C(N)=O,AC50,[2],41.2 µM (active)
Cc1cc(N=Nc2ccccc2C)ccc1N,outcome,[6],inactive
Oc1ccccc1Cl,outcome,[7],inactive
Clc1ccc(C(c2ccc(Cl)cc2)C(Cl)Cl)cc1,outcome,[8],inactive
CN(C)C(=O)Nc1ccc(Cl)cc1,outcome,[9],inactive
CC(C)(O)c1cnn2c(-c3ccc(F)c(-c4c(F)cccc4C#N)c3)cnc2n1,outcome,[8],inactive
CCOC(=O)[C@]1(c2ccccc2)Oc2ccccc2[C@@H]1N,AC50,[1],16.5 µM (active)
same,AC50,[3],1.08 µM (active)
same,AC50,[7],7.6 µM (active)
same,AC50,[8],1.29 µM (active)
same,AC50,[4],0.184 µM (active)
CC(C)(C)C(O)(CCc1ccc(Cl)cc1)Cn1cncn1 (stereo not drawn),outcome,[9],inactive
same,outcome,[6],inactive
same,AC50,[7],16.7 µM (active)
Cc1cccc(N)c1N,AC50,[8],16.8 µM (active)
CCCCCCCCn1sccc1=O,outcome,[10],inactive
same,AC50,[9],9.13 µM (active)
same,AC50,[2],14.1 µM (active)
C=CCc1ccc2c(c1)OCO2,outcome,[4],inactive
CC(O)CCO (stereo not drawn),outcome,[5],inactive
Nc1cc(Cl)cc(C(=O)O)c1Cl,outcome,[9],inactive
Oc1ccc2ccc3cccc4ccc1c2c34,outcome,[9],inactive
O=C(Oc1ccc(Br)cc1)N1CCN2CCC1CC2,outcome,[4],inactive
Cc1ccc(N=C=O)cc1N=C=O,outcome,[3],inactive
[Cl-].[Cl-].[Hg+2],AC50,[1],0.275 µM (active)
same,outcome,[9],inactive
same,AC50,[2],0.321 µM (active)
same,AC50,[6],18 µM (active)
same,AC50,[7],36.7 µM (active)
same,AC50,[4],2.86 µM (active)
CN(C)[C@@H]1C(=O)C(C(N)=O)=C(O)[C@@]2(O)C(=O)C3=C(O)c4c(O)cccc4[C@@](C)(O)[C@H]3C[C@@H]12,AC50,[6],25 µM (active)
CCC[CH2][Sn]([Cl])([CH2]CCC)[CH2]CCC,AC50,[1],0.593 µM (active)
same,AC50,[9],1.77 µM (active)
same,AC50,[2],1.21 µM (active)
same,AC50,[5],7.85 µM (active)
same,AC50,[6],0.228 µM (active)
same,AC50,[3],17.2 µM (active)
same,AC50,[7],5.79 µM (active)
same,AC50,[4],8.26 µM (active)
CCCCCOC(=O)c1ccccc1C(=O)OCCCCC,outcome,[1],inactive
same,outcome,[2],inactive
same,outcome,[6],inactive
O=[N+]([O-])c1ccc(Oc2ccc(Cl)cc2Cl)cc1,outcome,[6],inactive
COC(=O)Nc1nc2ccccc2[nH]1,outcome,[8],inactive
COP(=S)(OC)SCN1C(=O)c2ccccc2C1=O,outcome,[1],inactive
same,AC50,[2],44.4 µM (active)
same,outcome,[3],inactive
same,AC50,[7],14.9 µM (active)
CC(C)N(Cc1ccccc1)C(=O)C(C)(C)C,AC50,[7],13.1 µM (active)
O=P(OCCCl)(OCCCl)OCCCl,outcome,[1],inactive
